Laboratory results published in PubChem BioAssay (NCI).
Compounds without any hit were thinned out: in the full panel of roughly 83,000, 20% have a hit.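 Values shown are percent growth following 48 h exposure of cells in 96-well plates to a single concentration of compound; below 10 was considered active.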 A number with no mark means an inactive call. Calls of active or inactive are those of the source.

Experiments:
Assay in all cases: NCI-60 one-dose screen, 48 h (100 = growth as untreated, 0 = no growth, -100 = all killed)
SK-MEL-2 melanoma = settings: 10 µM unless noted
EKVX NSCLC = settings: 10 µM unless noted
SN12C renal = settings: 10 µM unless noted
UO-31 renal = settings: 10 µM unless noted
TK-10 renal = settings: 10 µM unless noted
ACHN renal = settings: 10 µM unless noted
CAKI-1 renal = settings: 10 µM unless noted
A498 renal = settings: 10 µM unless noted
MOLT-4 leukemia = settings: 10 µM unless noted
SR leukemia = settings: 10 µM unless noted
RPMI-8226 leukemia = settings: 10 µM
OVCAR-8 ovarian = settings: 10 µM unless noted
OVCAR-5 ovarian = settings: 10 µM unless noted
OVCAR-4 ovarian = settings: 10 µM unless noted
SK-OV-3 ovarian = settings: 10 µM
IGROV1 ovarian = settings: 10 µM unless noted
OVCAR-3 ovarian = settings: 10 µM unless noted
NCI/ADR-RES ovarian = settings: 10 µM unless noted
CCRF-CEM leukemia = settings: 10 µM unless noted
HS 578T breast = settings: 10 µM unless noted

SMILES | growth (SK-MEL-2 melanoma) | growth (EKVX NSCLC) | growth (SN12C renal) | growth (UO-31 renal) | growth (TK-10 renal) | growth (ACHN renal) | growth (CAKI-1 renal) | growth (A498 renal) | growth (MOLT-4 leukemia) | growth (SR leukemia) | growth (RPMI-8226 leukemia) | growth (OVCAR-8 ovarian) | growth (OVCAR-5 ovarian) | growth (OVCAR-4 ovarian) | growth (SK-OV-3 ovarian) | growth (IGROV1 ovarian) | growth (OVCAR-3 ovarian) | growth (NCI/ADR-RES ovarian) | growth (CCRF-CEM leukemia) | growth (HS 578T breast)
CCCCc1ccc(C(O)(CCN2CC3CCC(CC3)C2)c2ccccc2)cc1 (centres undefined) | 98% | 87.4% | 95.7% | 65.3% | 104% | 94.5% | 92.6% | 77% | 80.9% | 68% | 72.2% | 104% | 90.9% | 97% | 91.2% | 95.2% | 91.9% | 98.3% | – | –
O=C(c1ccccc1)C(Br)C(Br)c1cccc([N+](=O)[O-])c1 (centres undefined) | 69.8% | 101% | 67.1% | -74.8% (active) | -25.4% (active) | -87.9% (active) | -25.5% (active) | 48.2% | 3.67% (active) | -33.3% (active) | – | 18.6% | 73.9% | 29.3% | – | -29.7% (active) | -23.4% (active) | 51.4% | -15.7% (active) | 91.9%
COc1cc(-c2nc3ccccc3o2)cc(CN2CCN(c3ccccc3)CC2)c1O | 75% | 71.8% | 66.2% | 43.8% | 117% | 73.6% | 84.9% | 77.6% | 92.5% | 45.1% | 53.2% | 78.3% | 117% | 84.6% | 116% | 86.8% | 63.7% | 69.4% | – | 110%
O=C(N/N=C/c1ccc(F)cc1)c1[nH]c2ccc(I)cc2c1-c1ccccc1 | 71.9% | 5.92% (active) | 32.6% | 46% | 65.2% | 36% | 5.08% (active) | 39.1% | 72.5% | 114% | 22% | 45.5% | – | 37.2% | -1.53% (active) | 23.8% | 5.48% (active) | – | 39.2% | 51.8%
CCOc1ccc(-c2cnnn2-c2nonc2-n2cccc2)cc1 | 18.3% | 60.9% | 40.1% | 29.8% | 45.3% | 47.3% | 46.4% | 18.7% | 8.83% (active) | 1.35% (active) | 12.5% | 25.9% | 41.1% | 39.6% | -1.75% (active) | 36.5% | -37.1% (active) | -5.39% (active) | – | –
Nc1cc(Br)c(-c2nnc(CCC(=O)c3nc4ccccc4[nH]3)o2)c(Br)c1 | 34.3% | 95.6% | 95.4% | 47.4% | 101% | 102% | 90.5% | 71.7% | 68.2% | 18.5% | – | 95.2% | 97.2% | 82.4% | 81.8% | 76.8% | 49.1% | 89.6% | – | 99.6%
COc1cccc(C2C3=C(COC3=O)N(CCO)c3cc4c(cc32)OCO4)c1 (centres undefined) | 33% | 36.2% | 46.7% | 57.7% | 59.8% | 48.4% | 30% | -5.85% (active) | 27.1% | – | 31.4% | 42.3% | 35.6% | 40.6% | 20.8% | 30.4% | -64.9% (active) | -16.2% (active) | 21.3% | 2.25% (active)
O=C1/C(=C/c2ccc([N+](=O)[O-])cc2)Oc2ccc(O)cc21 | 104% | 91.9% | 85.8% | 70.4% | 17.8% | 82.3% | 5.52% (active) | – | 18.7% | 43% | 34% | 90.7% | -9.84% (active) | 39.7% | – | 18% | 16.7% | 89% | 72.5% | 97.2%
Cc1nc(NC(=O)COc2cccc(/C=C3\COc4ccccc4C3=O)c2)sc1C | -77% (active) | -23.3% (active) | -46.1% (active) | -80.1% (active) | -74.1% (active) | -96.9% (active) | -94.3% (active) | 87.2% | -36.8% (active) | -69.5% (active) | -74.2% (active) | 7.04% (active) | – | 55.1% | 92.2% | – | -83.3% (active) | – | -74.7% (active) | -33.7% (active)
COc1cc(/C=C/C(=O)C(=Cc2ccc(F)c(F)c2)C(=O)/C=C/c2ccc(O)c(OC)c2)ccc1O | 6.91% (active) | 72.1% | 31.2% | 53.2% | 35.5% | 27.3% | 95.6% | 116% | 12.2% | 18.2% | 19.9% | 11.1% | 115% | 39.3% | 94.4% | 5.44% (active) | -11.9% (active) | 57.6% | – | 38.4%
Cc1nc(-c2ccccc2)cc2c(O)c(C(=O)N/N=C/Cc3ccccc3)[nH]c(=O)c12 | 102% | 103% | 104% | 95.1% | 109% | 104% | 111% | 94.5% | 90.5% | 46.1% | 103% | 103% | 101% | 110% | 108% | 113% | 116% | 109% | – | 112%
O=S(=O)(Nc1ccc(Cl)c(Cl)c1)c1ccc(-c2cnc(C3CC3)o2)cc1 | 37.4% | 33.8% | 41.2% | 44% | 51.3% | 45.1% | 35.9% | – | 32.4% | 43.7% | 24.6% | 33.3% | 34.2% | 46.4% | – | 27% | -17.8% (active) | 5.86% (active) | 18.9% | -18.5% (active)
CC1CCCCN1S(=O)(=O)c1ccc(CN=C=S)cc1 (centres undefined) | 94.5% | 99.2% | 66.1% | 54% | 64.4% | 4.78% (active) | 51.2% | 79% | 31.1% | 5.92% (active) | – | 78.7% | 93% | 100% | – | 60.9% | -55.6% (active) | 102% | 39.2% | 59.4%
O=C(NCc1cccnc1)c1ccc([N+](=O)[O-])o1 | -16.7% (active) | 62.1% | -53.4% (active) | 2.12% (active) | -30.5% (active) | 34.5% | -3.61% (active) | 9.84% (active) | 65.8% | 23% | – | 4.23% (active) | -1.25% (active) | 63.9% | 32.3% | 33.7% | -4.71% (active) | -29.1% (active) | 54.4% | -9.03% (active)
CCCCCCCC/C=C\CCCCCCCCOc1cccc(CC(=O)NCC[N+](C)(C)C)c1 | 106% | 92.6% | 69.7% | 92.6% | 68.6% | 93.4% | 71.2% | – | 92.9% | 59% | 61.9% | 85.9% | 51.8% | 88.6% | – | 3.34% (active) | 99.4% | 103% | 78% | 78.4%
NC1=NC(c2ccccc2OS(=O)(=O)c2ccc(Br)cc2)n2c(nc3ccccc32)N1 (centres undefined) | 101% | 99.1% | 87.7% | 73.5% | 99% | 94.5% | 104% | 101% | 79.3% | – | 69.8% | 88.3% | 99% | 110% | 105% | 81.8% | 94.6% | – | – | 101%
C=C[C@H]1C[C@@H]2C[C@@H]3[C@H]4C/C=C\C(=O)NCCCC5NC(=O)C(=C(O)/C=C/[C@@H]4CC(=O)[C@H]3[C@@H]2[C@H]1C)C5=O (some centres undefined) | -54% (active) | 61.6% | -60.7% (active) | -87.4% (active) | -94.5% (active) | -93.3% (active) | 29% | -93.5% (active) | -68.9% (active) | -55.9% (active) | -54.5% (active) | -84.7% (active) | -92.7% (active) | -78.1% (active) | -100% (active) | -62.8% (active) | -95.3% (active) | -73.4% (active) | – | –
